Experimental findings from ChEMBL document CHEMBL4513216, “Probing the Open Global Health Chemical Diversity Library for Multistage-Active Starting Points for Next-Generation Antimalarials” (ACS Infect Dis, 2020) are described below.

Each structure is given as a SMILES string. About 2,100 (3.2%) of roughly 65,000 compounds showed an effect of 50% or more. The median lay at about -52%. This excerpt belongs to a sample that is enriched for strong results.

The experiment has as its system Plasmodium falciparum. Nature of the experiment: Screen against P. falciparum Asexual Blood Stage (ABS), at 5uM. Conditions: tested at 5 uM. The class given is functional, Dd2.
Regarding `CCOc1ccc(CNCCCn2ccnc2)cc1OC`, the INHIBITION was determined as -13.1%. Turning to `O=C(C1CCCC1)N1C[C@@H](c2ccsc2)[C@@H]2CN(C3CCCC3)CC[C@@H]21`, the INHIBITION came to 54.7%. Regarding `CCCn1ncc(-c2ccnc(NC3CCSC3)n2)c1C` (centres undefined), the INHIBITION is -10.1%. The value for `Cc1nc(C)n(CC2CCCCN2CC(=O)Nc2c(C)n[nH]c2C)n1` (centres undefined) was 54.2%; that for `N#Cc1ccc(CN2CC3(CCCCN3c3cccnc3)CC2=O)cc1` (centres undefined) was 7.75%. The result for `COc1ccc(CN2C[C@H]3CC[C@](O)(c4ccc(C)cn4)[C@H]3C2)c(F)c1` reads 17.3%. The value for `COc1ccccc1N1CCN(C(=O)c2ccnc(N(C)C)c2)CC1` was 41.8%; that for `CN1CCCN(c2nccc(-c3c[nH]c4ccc(Br)cc34)n2)CC1` was 43.1%.

With `Cc1ccccc1SC1CCN(C(=O)CCCS(N)(=O)=O)CC1`, the INHIBITION is recorded as -124%. In the case of `Cn1ccnc1CN1CCC(F)(F)C2(CCN(c3cccnc3)C2)C1` (centres undefined), the INHIBITION worked out at 60.4%. The result for `CN1CCCC2(CCN(Cc3cncn3C3CCCCC3)C2)C1=O` (centres undefined) reads -28.7%.

For `Cc1ccccc1CN(C)CC(O)COCc1ccccc1Cl` (centres undefined), the INHIBITION was found to be 68.9%. Regarding `CC(C)(O)CN1CCN(C(=O)c2ccc(Cl)c3cccnc23)CC1`, the INHIBITION is on record as -2.98%.

Consider `COc1cccc(CN2CCCCCC2c2sccc2C)c1O` (centres undefined), for which the INHIBITION was -7.83%.

Take `c1cc(-c2c[nH]nc2C2CCCCC2)nc(N2CCCCCC2)n1`: the INHIBITION was 1.32%. The result for `CC(C)Cc1noc(CN(C)c2cc(N(C)C)ncn2)n1` reads 50.4%. For the compound `OC1(CN2CCCC2)COCCN(c2cc(C(F)(F)F)ccn2)C1` (centres undefined), the INHIBITION is given as -53.6%. The value for `COc1cc(OC)cc(C(=O)Nc2ncnc3c2CCC3)c1` was -80.8%. The value for `NC(=O)C1CCN(c2nc3nccc(-c4ccncc4)c3c(=O)[nH]2)CC1` was -23%. The result for `CCc1cnc(N2CCC3(CCN(Cc4cccc(C)c4)C3=O)C2)nc1` (centres undefined) reads 44.1%; that for `O=C1CC2(CCN(Cc3ccoc3)CC2)CN1Cc1cc(F)cc(F)c1`, 56.5%; that for `Cc1nc(NCC2CC2)nc2c1COCC21CCN(S(=O)(=O)C2CC2)C1` (centres undefined), 12.5%. Consider `Clc1ccc(CN2CCC(C3CCN(Cc4cccnc4)CC3)C2)cc1` (centres undefined), for which the INHIBITION came to 64.4%. Turning to `Cc1ccccc1CN1C[C@@H](CN(C)CCO)[C@@H](CO)C1`, the INHIBITION was 7.46%.

With `Cc1noc(C)c1CC(=O)N1CCc2sccc2C1`, the INHIBITION is -48.1%.

With `Cc1cc(CN(C)C2CCCN(Cc3noc(C)n3)C2)no1` (centres undefined), the INHIBITION is on record as -90.9%.

With `Cc1ncsc1C(=O)N1CCC(O)(Cn2c(C)cc3ccncc32)CC1`, the INHIBITION is listed as -64.6%.

As for `Cc1nn(C)c(Cl)c1C1CCCN1CC(=O)NC1CCCC1` (centres undefined), the INHIBITION was 13%. The value for `CCCN1CCc2c(C(=O)N(C)Cc3ccccn3)nn(C)c2C1` was -23.7%; that for `CO[C@@H]1CCN(Cc2nccs2)C[C@@H]1Cc1ccccc1` was -9.75%; that for `O=C(CNCCn1cccn1)NCC1(c2ccccc2)CCC1` was -77%. The value for `CCn1cc(CN2CCCC(c3[nH]ncc3-c3ccc(C)cc3)C2)cn1` (centres undefined) was 60.9%; that for `O=C(Nc1nc2c(s1)CNCC2)C1CC1` was -117%.

On to `COc1cc2c(cc1CNC(=O)C(C)n1ccnc1C(C)C)CCC2` (centres undefined), for which the INHIBITION worked out at 60.2%.

With `Cn1cc(CN2CCCC(c3nccnc3-c3cccc(F)c3)C2)cn1` (centres undefined), the INHIBITION was -45.2%. The value for `COc1ccc([C@@H]2CN(Cc3cccnc3N)C[C@H]2NC(C)=O)cc1` was -59.7%; that for `Cc1nn(C)cc1CN1CCCCCC1c1ccccc1Cl` (centres undefined) was -104%. The result for `Cc1nccc(NCc2cncc3c2CCN(CC2CCOC2)C3)n1` (centres undefined) reads -81.6%. Regarding `O=C(NCCn1ccnc1)N1CCCC1c1ccsc1` (centres undefined), the INHIBITION was -159%.

As for `CCCn1nc2c(cc1=O)CN(c1ncnc3ccsc13)CC2`, the INHIBITION is -43%. On to `CNC(=O)c1cn2cc(-c3cccc(Cl)c3)n(CC=C(C)C)c(=O)c2n1`, for which the INHIBITION was found to be 56.6%. As to `COCC(=O)N1C[C@@H]2CCCO[C@@H]2[C@H](N(C)Cc2ccco2)C1`, the INHIBITION is recorded as -22.6%. The value for `Cc1ccc2c(c1)CN(C(=O)C1CCCCC1)C(CN(C)C)CO2` (centres undefined) was 66%; that for `CCN1CCCC1CN(CCN(C)C)S(=O)(=O)c1cccc(C#N)c1` (centres undefined) was 60.4%. The value for `CC(C)c1[nH]c2ncccc2c1CN1CCC(O)CC1` was -59.2%; that for `O=C(NCC(F)F)c1cnc(C2CCCN2)cn1` (centres undefined) was -41.5%; that for `Cn1nc(C2CCCN(Cc3ccc(F)cc3F)C2)c2nccnc21` (centres undefined) was -79%. With `Cc1nc(N(C)CCN(C)C)c2cnn(C)c2n1`, the INHIBITION is given as -71.9%.

In the case of `COc1cccc(OC)c1-c1ccnc2cc(CC(=O)NC(C)C)nn12`, the INHIBITION is on record as -158%. For the compound `CCn1ncc2c1CN(CCc1cccc(Cl)c1)CC2COC` (centres undefined), the INHIBITION worked out at -27.5%. The value for `FC1(F)CCN(c2ccccc2)CC12CCN(c1ncccn1)C2` (centres undefined) was -145%; that for `COCCN1CC[C@H](OC)[C@@H]1Cc1ccccc1` was 62.8%; that for `CC(Cn1cncc1-c1cnn(C2CCCCC2)c1)N1CCCCC1` (centres undefined) was 13.6%.

For `COc1ccc(C[C@H]2CN(c3cc(OC)ncn3)CC[C@@H]2OC)cc1`, the INHIBITION is -0.505%.
